This is a sample that favours compounds with a hit; in the whole collection about 15% have one here.
RORgamma inh = ROR gamma (mouse) transcription inhibition | Drosophila S2 Gal4-RORgamma UAS-luciferase reporter, 20 h | hit rate 5.4% among 310,000 | P51450 | AID 2551 | Potency, µM (series often up to 53.6 µM), for the others: at the highest dose activity change, negative = inhibition, most hits filed as inhibitors; also: nearly all actives have a fitted effect of over 60% in size
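Stable Schneider cell line, Gal4 DNA-binding domain fused to ROR gamma, UAS-luciferase. Cmpd 1 hr RT → CuSO4 700 uM final → 20 hr RT → luciferase reagent 10 min → luminescence.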
ALOX12 inh = inhibitors of human 12S-lipoxygenase ALOX12 | AID 1671190 | hit rate 1.1% among 580,000 | P18054 | purified 12hLO, xylenol orange hydroperoxide absorbance | Potency, µM (series often up to 108 µM), for inactives: at the highest dose activity change, negative = inhibition, most hits filed as inhibitors
Target sequence (P18054 whole entry, looked up): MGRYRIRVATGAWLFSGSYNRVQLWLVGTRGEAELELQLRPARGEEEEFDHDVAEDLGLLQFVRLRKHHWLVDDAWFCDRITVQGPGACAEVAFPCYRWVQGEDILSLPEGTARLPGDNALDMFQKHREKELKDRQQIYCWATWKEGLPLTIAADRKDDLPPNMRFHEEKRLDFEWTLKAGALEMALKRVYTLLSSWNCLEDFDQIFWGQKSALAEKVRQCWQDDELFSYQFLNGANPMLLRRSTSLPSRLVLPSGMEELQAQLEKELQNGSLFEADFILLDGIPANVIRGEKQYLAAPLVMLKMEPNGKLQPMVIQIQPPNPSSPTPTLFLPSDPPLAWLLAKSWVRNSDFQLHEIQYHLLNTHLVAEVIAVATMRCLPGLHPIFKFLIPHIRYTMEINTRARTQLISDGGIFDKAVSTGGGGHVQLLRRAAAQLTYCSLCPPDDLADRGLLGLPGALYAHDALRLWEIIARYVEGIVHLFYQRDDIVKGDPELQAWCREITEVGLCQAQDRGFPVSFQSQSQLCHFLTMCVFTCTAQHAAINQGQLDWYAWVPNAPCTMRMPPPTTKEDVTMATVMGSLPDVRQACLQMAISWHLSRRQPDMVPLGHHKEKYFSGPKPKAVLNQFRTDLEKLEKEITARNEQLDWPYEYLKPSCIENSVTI
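Purified human 12hLO (150 nM final) in 25 mM Hepes, 0.01% Triton X-100, pH 7.0 was preincubated 15 min at room temperature with compound. Then 40 uM arachidonic acid was added, 30 min. Hydroperoxide was read by Fe-XO absorbance ratio 573/405 nm.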
Gal4-VP16 FLuc = Gal4-VP16 reporter inhibition counter-screen; Drosophila S2 Gal4-VP16 UAS-luciferase, luminescence, 20 h; Potency, µM (highest dose often 53.6 µM), for inactives: top-dose activity, negative = inhibition, hits mostly inhibitors; hit rate 3.5% among 310,000;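 also: Gal4-VP16 expression switched on by copper sulfate through the metallothionein promoter; nearly all actives have a fitted effect of over 50% in size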
TDP1 cell CPT = DT40-hTDP1 cell growth loss with CPT. chicken DT40 Tdp1-/-;hTDP1 cells + 20 nM CPT, ATP luminescence, 48 h. Potency, µM (top dose mostly 46.2 µM), inactives show at the highest dose activity change, negative = growth inhibition, actives largely listed as inhibitors. hit rate 12% among 420,000; also: nearly all actives have a fitted effect of over 55% in size
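Chicken DT40 Tdp1-/- cells stably complemented with human TDP1 were seeded at 400 cells/well in medium containing 20 nM camptothecin, exposed to pin-transferred compounds, and grown at 37 °C for at least 48 hr. Viability was read as ATP luminescence.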
DT40 TDP1 no CPT = qHTS for Inhibitors of human tyrosyl-DNA phosphodiesterase 1 (TDP1): qHTS in cells in absence of CPT; DT40 Tdp1-/- hTDP1 cells, no CPT, ATP luminescence, 48 h; Potency, µM (top dose mostly 46.2 µM), for inactives: top-dose activity change, negative = growth inhibition, actives largely listed as inhibitors; hit rate 15% among 420,000; AID 686978, 2013; also: nearly all actives have a fitted effect of over 55% in size
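Seeded 400 DT40-hTDP1 cells/well (vehicle DMSO, no 20 nM CPT); pinned compounds; ≥48 hr at 37 °C; CellTiter-Glo luminescence as viability measure.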
ELG1 repair inh = blocks ELG1-dependent DNA repair in HEK293T cells | Potency, µM (titrated, usually from 46.1 µM), for inactives: at the highest dose activity change, negative = inhibition, usual class: inhibitors | HEK293T ELG1-luciferase reporter, luminescence, 16 h; DNA damage induced by 5-fluorouridine | hit rate 2.3% among 330,000; also: nearly all actives have a fitted effect of over 55% in size
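In this reporter screen, reduction of luminescence relative to DMSO vehicle indicated activity. Compounds and 5-fluorouridine were added together to 2,000 cells per well, incubated for 16 hr at 37 °C, then developed with ONE-Glo.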
Active calls of the source: *; ? = inconclusive; nt = not tested or not shown; [ ] = remark or other dose. Calls follow the shape of the dose curve; as a rule, active = well fitted curve in the direction sought with a large enough effect; inconclusive = small, poorly fitted or top-dose-only effect, or another doubt; inactive = no such curve, though single readings can be large; an effect the other way counts as inactive or inconclusive. % is scaled to controls: 0 for no effect and ±100 for the full control effect; potency is read from the fitted curve at half-maximal effect.

SMILES	RORgamma inh	ALOX12 inh	Gal4-VP16 FLuc	TDP1 cell CPT	DT40 TDP1 no CPT	ELG1 repair inh
c1ccc(N2CCCCC2)c(Nc2nc3ccccc3n3cnnc23)c1	-13.1%	0.0%	-2.5%	?	20.6µM*	?
Cc1oc(-c2cccs2)nc1CC(=O)Nc1ccc(F)c(F)c1F	nt	-23.4%	nt	nt	nt	nt
O=C(C(=O)N(Cc1ccccc1)Cc1ccccc1)c1c(-c2ccccc2)[nH]c2ccccc12	nt	?	nt	10.3µM*	20.6µM*	nt
Cc1cccc(S(=O)(=O)C(C#N)c2nc3ccccc3nc2N2CC(C)OC(C)C2)c1 (centres undefined)	2.6%	?	-7.9%	25.9µM*	25.9µM*	nt
Nc1nnc(SCC(=O)N(C2CCCCC2)C2CCCCC2)s1	nt	-0.8%	nt	nt	nt	nt
CC1CC(C)CN(C(=O)C2CCCN(c3ncnc4c3nc3n4CCCCC3)C2)C1 (centres undefined)	27.8%	?	-10.6%	23.1µM*	14.6µM*	-17.4%
CC1CCCCN1S(=O)(=O)c1ccc(C(=O)Nc2nnc(-c3ccncc3)o2)cc1 (centres undefined)	5.8%	-3.2%	7.5%	?	?	?
CCOC(=O)C1=C(C)Nc2nnnn2C1c1c[nH]c2ccccc12 (centres undefined)	49.0%	-20.7%	22.4µM*	nt	nt	-6.6%
Fc1ccc(-c2nnc(CN3CCN(c4ncc(C(F)(F)F)cc4Cl)CC3)o2)cc1	-4.5%[0.365 µM]	0.0%	nt	13µM*	14.6µM*	-20.2%
Cc1cc2oc(C(=O)N(Cc3ccccc3Cl)C3CCS(=O)(=O)C3)cc(=O)c2cc1Cl (centres undefined)	nt	2.8%	nt	nt	nt	nt
CCN(C(=O)CSc1nnc(-c2ccc(Cl)cc2)o1)c1ccccc1	nt	-13.8%	nt	?	20.6µM*	nt
COc1ccc(-c2cc(C(=O)N(C)Cc3ccc(F)cc3)c3ccccc3n2)cc1OC	nt	164.1%	nt	23.1µM*	?	nt
COC(/C(=N/O)c1ccc(Cl)cc1)c1ccccc1 (centres undefined)	5.62µM*	-28.7%	4.47µM*	?	23.1µM*	?
COc1ccc(-c2nnc(SCC(=O)NCC3CCCO3)o2)cc1 (centres undefined)	12.6µM*	?	?	-15.4%	14.6%	16.2%
Cc1cccc(NC(=S)NN2CCOCC2)c1C	11.2µM*	?	1.6%	-2.7%	7.9%	15.0%
c1ccc(CNc2nc(Oc3ccncc3)c3sccc3n2)cc1	nt	?	nt	-23.1%	-13.9%	nt
COc1ccc(-c2noc(CNS(=O)(=O)c3ccc(NC(C)=O)cc3)n2)cc1	11.1%	4.3%	-6.5%	?	-21.2%	3.8%
N/C(=N\OC(=O)c1cc([N+](=O)[O-])ccc1Cl)c1ccccn1	3.98µM*	479.4%	?	?	18.4µM*	?
O=c1c2ccsc2ncn1Cc1ccc(Cl)cc1	2.1%	145.5%	-3.3%	?	18.4µM*	-5.4%
Cc1ccc(C(=O)N/N=C2/CC3CCC2(C)C3(C)C)cc1 (centres undefined)	nt	14.2%	nt	nt	nt	nt
Cc1cccc(-c2ccc3c(c2)C2CC3CCN2Cc2ccc3c(c2)OCO3)c1 (centres undefined)	nt	-10.3%	nt	?	?	nt
Nc1c(Br)cc([N+](=O)[O-])cc1Br	nt	-9.0%	nt	nt	nt	nt
Cc1cccc(NC(=S)NN2CCN(C)CC2)c1C	8.5%	?	8.6%	-7.7%	7.9%	14.6%
Cn1c(=O)c2c(nc(N3CCOCC3)n2Cc2c(F)cccc2Cl)n(C)c1=O	0.6%	0.1%	1.7%	20.6µM*	23.1µM*	-10.0%
CCCCOc1ccc(CSC2=NCCN2)cc1[N+](=O)[O-]	-5.0%	-1.9%	-6.0%	18.4µM*	20.6µM*	15.3%
SMILES	RORgamma inh	ALOX12 inh	Gal4-VP16 FLuc	TDP1 cell CPT	DT40 TDP1 no CPT	ELG1 repair inh
Cc1ccc(C(=O)Oc2cccc(Cl)c2)cc1	nt	8.2%	nt	nt	nt	nt
S=C1NC2=C(CCc3ccccc32)C(c2ccccc2)N1 (centres undefined)	nt	15.8µM*	nt	nt	nt	nt
CC(C)(C)c1nnc(NC(=O)c2cc(-c3ccccc3)nc3ccccc23)s1	5.62µM*	?	10µM*	-6.8%	-29.6%	-9.5%
Cn1c(=O)c2c(nc(CN3CCN(c4ccccc4)CC3)n2Cc2c(F)cccc2Cl)n(C)c1=O	-7.2%	-0.2%	-7.9%	20.6µM*	8.2µM*	10µM*
O=C(O)c1ccc(N/N=C/c2ccc(-c3cccc(Cl)c3)o2)cc1	31.6%	8.2%	-19.2%	?	-10.5%	?
COc1ccc2nc(Nc3nc(C)cc(C)n3)nc(C)c2c1	nt	47.0%	nt	nt	nt	nt
CCC(=O)N(C1CCOCC1)C1CCN(S(=O)(=O)c2cc(F)ccc2C)CC1	nt	41.4%	nt	nt	nt	nt
C=CCN(CC=C)S(=O)(=O)c1ccc(NC(=S)NC(=O)/C=C/c2ccccc2)cc1	2.51µM*	?	-19.6%	?	?	?
CC(C)CC(c1nnnn1Cc1cccs1)N1CCN(c2nc3ccccc3s2)CC1 (centres undefined)	10µM*	-12.5%	0.2%	?	?	?
O=C(O)c1ccc(Nc2nc3ccccc3n3cnnc23)cc1	nt	8.8%	nt	?	7.31µM*	nt
CS(=O)(=O)N1CCCN(C(=O)NCc2ccccc2)CCNC(=O)CC1c1ccccc1 (centres undefined)	nt	32.4%	nt	nt	nt	nt
CCCCCN(C(=O)CCC(=O)OCc1ccc(C(C)C)cc1)c1c(N)n(CCCC)c(=O)[nH]c1=O	nt	0.2%	nt	23.1µM*	16.4µM*	15.8%
CC(C)n1ncc2c(C(=O)Nc3ccc(Br)cc3F)c3c(nc21)CCC3	nt	2.8%	nt	nt	nt	nt
CC(C)Cn1cc(NC(=O)N2CCN(c3ccc(F)cc3)CC2)c2ccccc2c1=O	nt	3.2%	nt	14.6µM*	18.4µM*	nt
O=c1oc2ccc(NS(=O)(=O)c3cccc4cccnc34)cc2s1	33.0%	-48.9%	-1.6%	20.6µM*	23.1µM*	-8.0%
Cc1ccc(C(=O)NCCSc2c(C)[nH]c3ccccc23)cc1	nt	-5.1%	nt	nt	nt	nt
CCC(=O)N1CCc2cc(S(=O)(=O)N(CC)c3cccc(C)c3)ccc21	-23.7%	0.0%	-1.1%	?	?	-25.7%

Bioassay records as filed in PubChem BioAssay.
